Pf growth 48h: inhibits P. falciparum growth in the first generation, 48 h; P. falciparum luciferase growth in erythrocytes, 48 h; 5.9% of 310,000 active; Potency, µM (titrated, usually from 28.7 µM), for the others: at the highest dose activity change, negative = inhibition, actives largely listed as inhibitors; further: potency means the concentration at half of the fitted maximal effect
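A one-generation exposure of luciferase-tagged malaria parasites in RPMI 1640/Albumax erythrocyte culture, 37 C and 5% CO2. Inhibition is inferred from decreased luminescence after adding detection reagent.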
Pf growth 96h: P. falciparum growth inhibition at 96 hour, primary screen for plastid delayed-death inhibitors. P. falciparum luciferase reporter growth, 96 h. Potency, µM (top dose mostly 28.7 µM), for inactives: top-dose activity change, negative = inhibition, hits mostly inhibitors. 6.9% of 320,000 active. AID 504834; further: potency means the concentration at half of the fitted maximal effect
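Two-generation exposure (96 h) targets delayed-death phenotype. Reporter parasites carrying integrated firefly luciferase, in red cells at 2% hematocrit and 0.05% parasitemia final, kept at 37 C, 5% CO2; luminescence loss indicates inhibition.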
HCMV antiviral: human cytomegalovirus inhibition | HFF cells, HCMV-luciferase reporter, 72 h; active compounds read low | activity change, negative = inhibition, % at 57.5 µM | 4.5% of 410,000 active | AID 1259415; in the data active means activity change below about -60%; inconclusive means no clear call, values can overlap the other calls; inactive means above about -39%
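Steps: HFFs plated, 16 h 37C; compounds added; HCMV-luciferase added to MOI 1 PFU/cell; 72 h 37C; OneGlo reagent, 5 min room temperature; luminescence read, normalized to controls.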
FBPA Giardia inh: blocks Giardia fructose-bisphosphate aldolase activity; AID 2451; 0.71% of 290,000 active; Potency, µM (highest dose often 59.6 µM), for inactives: top-dose activity, negative = inhibition, hits mostly inhibitors; purified Giardia FBPA; further: potency means the concentration at half of the fitted maximal effect; nearly all actives have a fitted effect of over 55% in size
Target sequence (A8B2U2 whole entry, looked up): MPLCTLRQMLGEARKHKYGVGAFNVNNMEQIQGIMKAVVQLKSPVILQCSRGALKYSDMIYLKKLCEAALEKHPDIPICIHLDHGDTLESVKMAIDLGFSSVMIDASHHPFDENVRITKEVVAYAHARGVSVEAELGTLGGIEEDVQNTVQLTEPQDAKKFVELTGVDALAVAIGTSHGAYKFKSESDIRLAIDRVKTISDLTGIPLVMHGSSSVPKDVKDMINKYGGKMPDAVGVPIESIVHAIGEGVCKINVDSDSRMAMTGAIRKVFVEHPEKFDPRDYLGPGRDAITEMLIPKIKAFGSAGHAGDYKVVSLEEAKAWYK
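Giardia FBPA (40 nM reagent) was preincubated 10 min at RT with compound (up to 57.5 uM final), then substrate plus GAPDH/TPI/NAD/arsenate coupling system with diaphorase/resazurin was added; resorufin fluorescence (525/598 nm) was read after 20 min.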
Sm TGR inh: S. mansoni TGR enzyme inhibition; Q962Y6; purified TGR, DTNB reduction, TNB absorbance 405 nm; Potency, µM (top dose mostly 114 µM), for the others: at the highest dose activity change, negative = inhibition, hits mostly inhibitors; 3% of 360,000 active; AID 485364; further: potency means the concentration at half of the fitted maximal effect; nearly all actives have a fitted effect of over 60% in size
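First, TGR (20 nM dispensed) and NADPH were mixed with compound. Second, a 15 min room-temperature incubation followed. Third, further NADPH and then DTNB were added to start the reaction. Finally, TNB absorbance was monitored kinetically.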
Starred values were filed as active, the others as inactive; u = inconclusive; x = not tested or not shown; ! = not active in a repeat; [ ] = remark or other dose. Compounds with a hit are over-represented: about 14% of the library has one in this group of screens. Unless noted, the call rests on the fitted dose curve; in most records, active means well fitted curve in the direction sought with a large enough effect; inconclusive means small, poorly fitted or top-dose-only effect, or another doubt; inactive means no such curve, though single readings can be large; an effect the other way counts as inactive or inconclusive. On the % scale 0 is the no-effect control and ±100 the full control effect.

SMILES	Pf growth 48h	Pf growth 96h	HCMV antiviral	FBPA Giardia inh	Sm TGR inh
O=C(Nc1ccc2ccccc2c1)c1ccc(Cl)cc1	222%	5.2µM*	58	9%	6%
CC(C)[C@@H]1NC(=O)c2cc([N+](=O)[O-])cc(I)c2NCC[C@@H](C(N)=O)NC(=O)[C@H](CO)NC1=O	0%	-13%	x	-4%	-20%
O=C(NCc1ccc(F)cc1)C(=O)NCC(c1ccco1)S(=O)(=O)c1cccs1 (centres undefined)	x	x	13	x	7.9µM*
O=C(O)CCC/C=C\C[C@@H]1[C@@H](/C=C/[C@@H](O)COc2cccc(C(F)(F)F)c2)[C@H](O)C[C@@H]1O	-9%	0.95µM*	x	5%	x
Cc1noc(C)c1COc1ccc(C(=O)OCC(=O)N2CC(=O)Nc3ccccc32)cc1	4.7µM*	u	8	2%	-4%
Cc1c(O)ccc(/C=N/Nc2ncccc2[N+](=O)[O-])c1O	137%	u	-69*	16%	-22%
CN(CC(=O)Nc1ccccc1Br)CC(=O)Nc1ccccc1-c1ccccc1	u	u	-18	x	-3%
COc1ccccc1CNC(=O)C(=O)NCC1CCCN1S(=O)(=O)c1cccs1 (centres undefined)	12µM*	0%	-6	x	-19%
COc1ccc(N/N=C(C)/C(=N/O)C(=O)Nc2ccccc2)cc1	54%	80%	u	-21%	u
CCOc1ccccc1N(C)C(=O)c1nn(-c2ccc(OC)cc2OC)c(=O)c2ccccc12	u	5%	-14	-5%	7%
COc1cc(C2C(=O)N(C3CCCCC3)CC(=O)N2CCC2=CCCCC2)ccc1OC(C)C (centres undefined)	x	x	-13	x	-10%
CCCN(C(=O)C(C)Oc1cccc(Cl)c1)c1c(N)n(Cc2ccccc2)c(=O)[nH]c1=O (centres undefined)	u	u	61	2%	2%
CCN(CC)CCCCn1c(-c2ccccc2)nc2c(NC3CCCCC3)nc(C)nc21	x	x	x	3%	x
Cc1sc2ncnc(N3CCN(Cc4ccccc4)CC3)c2c1-c1ccccc1	12µM*	10µM*	-21	2%	-7%
CC1CCCCN1S(=O)(=O)c1ccc(NC(=O)c2cccc(-n3cnnn3)c2)cc1 (centres undefined)	9.3µM*	u	-26	-6%	4%
CC1=CC(C#N)(C#N)C(C#N)(C#N)C(c2ccccc2)N1 (centres undefined)	6%	-101%	x	u	22µM*
COc1ccccc1CNC(=O)c1oc2ccc(S(=O)(=O)N3CCCC3)cc2c1C	2.9µM*	209%	x	5%	10%
Cc1ccc(N=C2SC(C(=O)NCCc3ccccc3)CC(=O)N2C)cc1C (centres undefined)	-13%	-3%	-28	-4%	-1%
CN(C)C1=NP(N(C)C)(N(C)C)=NC(c2ccccc2)=N1	0%	1.7µM*	38	12%	-1%
CC(C)(C)c1ccc(O)cc1	-6%	-22%	x	0%	x
CCN1CCN(Cc2ccc(NC(=O)c3ccc(C)c(NC(=O)c4ccnnc4)c3)cc2C(F)(F)F)CC1	50%	u	-4	-1%	3%
O=C(c1ccccc1)c1cc(Cl)ccc1N1C(=O)C=CC1=O	7%	24%	u	u	0.79µM*
COc1ccc(NC(=O)CC2C(=O)N(c3ccc(F)cc3)C(=O)N2Cc2cccnc2)cc1 (centres undefined)	x	x	13	x	5%
NC(=O)c1nsc(C(=O)N(c2ccc3c(c2)OCCO3)C(C(=O)NCC2CCCO2)c2ccc(F)cc2)c1N (centres undefined)	u	-3%	-74*	-9%	11%
c1ccc(-c2nnc(CN3CCN(c4ccccc4)CC3)o2)cc1	-4%	-25%	9	3%	7%
SMILES	Pf growth 48h	Pf growth 96h	HCMV antiviral	FBPA Giardia inh	Sm TGR inh
CCCCCCn1c(NCC)nc2c1c(=O)n(C)c(=O)n2C	3.3µM*	u	-89*	-10%	1%
C=CCn1c(=O)c2c(nc(Br)n2Cc2ccccc2Cl)n(C)c1=O	u	12µM*	-73*	5%	-14%
COc1ccc(S(=O)(=O)N2CCCCC2)cc1NC(=O)C1CC(=O)N(Cc2ccccc2)C1 (centres undefined)	13µM*	12µM*	-7	x	2%
Cc1ccc(N2CC(C(=O)Nc3nnc(SCC(=O)N4CCOCC4)s3)CC2=O)cc1 (centres undefined)	-13%	-24%	0	-24%	2%
COCC(=O)N1CCC2(CC1)CCN(C(=O)Nc1cccc(F)c1)CC2	x	x	x	7%	x
Cc1ccc2nc(-c3ccc(Cl)c(NC(=O)COc4ccc([N+](=O)[O-])cc4)c3)oc2c1	x	x	18	x	5%
C[C@H]1O[C@@H](O[C@H]2[C@@H](O)C[C@H](O[C@H]3[C@@H](O)C[C@H](O[C@H]4CC[C@]5(C)C6CC[C@]7(C)[C@@H](C8=CC(=O)OC8)CC[C@]7(O)C6CC[C@@H]5C4)O[C@@H]3C)O[C@@H]2C)C[C@H](O)[C@@H]1O (some centres undefined)	x	x	x	0%	x
COC(=O)c1ccc2nc(-c3ccc(C#N)cc3)c(Cc3cccc(F)c3)n2c1	x	x	12	x	x
O=C(Nc1cc(C(F)(F)F)ccc1N1CCOCC1)c1ccncc1	x	x	1	x	x
Cc1ccccc1NC(=O)CCn1nc(-c2ccccc2)c2ccccc2c1=O	x	x	-14	x	7%
Cc1ccccc1-n1c(SCC(=O)NC(N)=O)nc2sc(-c3ccccc3)cc2c1=O	u	u	-71*	1%	1%
CCOc1ccc(NS(=O)(=O)c2ccc3[nH]c4c(c3c2)CCCCC4)cc1	x	x	-103*	x	-1%
Cc1cc(C)nc(Nc2ccc(N3CCCC3)cc2)n1	u	x	-38	-28%	u
CCn1c2ccccc2c2cc([N+](=O)[O-])ccc21	u	4%	-20	-7%	-1%
C[C@]12C(=O)N(c3cccc(Cl)c3)C(=O)N1[C@@H]1c3ccccc3OC[C@@H]1[C@H]2c1ccccc1	x	x	48	x	x
CCN(CC)S(=O)(=O)c1cccc(C(=O)N[C@H](C(=O)Nc2nc3ccccc3s2)C(C)C)c1	0%	u	-1	-2%	0%
Cc1ccc(-n2nc3c(c2NC(=O)c2ccco2)CS(=O)(=O)C3)c(C)c1	-6%	u	-30	-3%	u
CC(C)(C)C(=O)Nc1ccc(NC(=O)C(C)(C)C)cc1	4%	61%	-84*	10%	20%
C[n+]1c2ccccc2nc2ccc(NCCO)cc21	0.12µM*	0.13µM*	-81*	u	10µM*
CN(C)c1ncc2nc(-c3cc(F)cc(F)c3)c(=O)n(CCc3ccccc3)c2n1	x	x	x	-4%	x
O=C(Nc1ccccc1Cl)c1cc(=O)c2ccccc2o1	103%	12µM*	-8	-4%	0%
CCCCC(=O)N(C)c1c(C)nc2ccc(C(=O)Nc3cccc(NS(C)(=O)=O)c3)cn12	x	x	13	x	x
CCN(CC)CCN1C(=O)C(O)=C(C(C)=O)C1c1ccccc1[N+](=O)[O-] (centres undefined)	-21%	u	47	u	45µM*

Compound activity from PubChem BioAssay.
